Assay outcomes deposited in PubChem by Broad Institute.
Most compounds without a hit are left out; they make up all but 3.3% or so of the library.
GSIS activator – primary screen for activators of insulin secretion dependent on glucose, INS-1E cells, GLuc reporter luminescence | INS-1E GLuc reporter insulin secretion, 2-3 h | actives 0.61% (n = 370,000) | activation, % at 16.6 µM;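 active = lowest replicate activation of at least 40%, so every replicate reaches that level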;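 note: 0% = median of neutral control wells and 100% = median of IBMX positive control wells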
SIRT5 inh – blocks human SIRT5 desuccinylation of peptide; Q9NXA8; Purified SirT5, succinyl-peptide AMC, trypsin-coupled fluorescence; inhibition, % at 15 µM; actives 1.1% (n = 330,000); AID 652115; in the data active = inhibition above about 15%
Target sequence (Q9NXA8 whole entry, looked up): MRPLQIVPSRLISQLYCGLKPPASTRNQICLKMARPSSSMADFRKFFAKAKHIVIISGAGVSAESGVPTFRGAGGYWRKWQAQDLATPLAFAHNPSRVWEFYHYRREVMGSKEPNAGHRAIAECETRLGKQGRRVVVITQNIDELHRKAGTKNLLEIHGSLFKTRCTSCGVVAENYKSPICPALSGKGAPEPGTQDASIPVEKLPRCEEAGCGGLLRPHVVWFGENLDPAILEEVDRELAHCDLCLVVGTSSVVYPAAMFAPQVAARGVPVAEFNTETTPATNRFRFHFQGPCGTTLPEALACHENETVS
FGF22 binding – FGF22 (human) thermal shift binding | Q9HCT0 | recombinant FGF22 thermal shift, SYPRO orange fluorescence; percent of sucrose octasulfate shift, DMSO zero | activity (Tm shift, normalised), % at 9.99 µM | actives 1.5% (n = 340,000) | AID 651658;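 active = mean Tm shift, scaled 0 neutral to 100 positive control, at about 1.3% or above, every replicate too, limit read from the data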
Target sequence (Q9HCT0 whole entry, looked up): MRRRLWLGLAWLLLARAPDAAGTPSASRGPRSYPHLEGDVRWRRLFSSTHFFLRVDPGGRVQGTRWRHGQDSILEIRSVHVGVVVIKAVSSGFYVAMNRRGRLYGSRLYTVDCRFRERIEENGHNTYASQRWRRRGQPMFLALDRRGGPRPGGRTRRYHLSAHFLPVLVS
ERAP1 inh – ERAP1 (human) enzyme inhibition | actives 0.15% (n = 340,000) | inhibition, % at 10.7 µM | AID 652197 | recombinant ERAP1, Leu-AMC fluorescence, 60 min;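 active = mean replicate inhibition of at least 30%, or all replicates individually reaching that 30% level; inactive = mean below 30% and not every replicate reaching it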;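 note: 0% = neutral control wells and 100% = L-leucinethiol positive control wells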
Casp6 inh – blocks human caspase-6 cleavage activity | P55212 | purified caspase-6, Z-VEID-R110 cleavage fluorescence | actives 0.53% (n = 350,000) | inhibition, % at 12.5 µM;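 active = mean inhibition across replicates at least about 35%, with every replicate also reaching that limit, limit read from the data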;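 note: 0% = median of neutral control wells and 100% = no fluorescence left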
An asterisk follows results filed as active; . = no result shown.

SMILES	GSIS activator	SIRT5 inh	FGF22 binding	ERAP1 inh	Casp6 inh
COc1ccc(N2C(=O)C(CN3CCN(C)CC3)C2c2ccccc2)cc1 (centres undefined)	3	-4	44*	-5	-1
O=C(NCCOc1ccccc1)C1CCCCC1	9	-5	43*	4	3
Cc1noc(C)c1NC(=O)Nc1ccc2c(c1)C(=O)N([C@@H](C)CO)C[C@H](C)[C@@H](CN(C)C(=O)C1CCCCC1)OCCCC[C@H](C)O2	5	0	-1	-3	18
C[C@@H]1CN([C@H](C)CO)S(=O)(=O)c2ccc(-c3cncnc3)cc2O[C@@H]1CN(C)C(=O)CC1CC1	4	-2	0	-1	-1
CC(C)NC(=O)N1C[C@H]2[C@@H](c3ccccc31)[C@@H](CO)N2C(=O)Nc1cccc(F)c1	-18	2	0	1	2
COC(=O)C1=C(C)N(Cc2cccc(C(F)(F)F)c2)C(=NCc2ccc3c(c2)OCO3)NC1CCc1ccccc1 (centres undefined)	114*	0	0	1	4
CN(/N=C/c1ccco1)C1=NS(=O)(=O)c2ccccc21	8	-1	43	1	3
COc1cccc(C(C(=O)NCc2ccccc2)N2CCN(C(=O)C3CCCO3)CC2)c1OC (centres undefined)	43*	0	0	0	-1
C[C@@H]1CN([C@H](C)CO)C(=O)Cc2cc(NC(=O)Cc3cn(C)c4ccccc34)ccc2O[C@@H]1CN(C)C	-8	26*	0	0	-1
CCOC(=O)C1=C(C)Nc2ccccc2N/C1=N\S(=O)(=O)c1cc(C(=O)O)ccc1Cl	8	0	1	-6	37*
Cc1ccc(NC(=O)Cn2cnc3ccccc32)cc1C	9	1	43*	1	1
C[C@@H]1CCCCO[C@H](CN(C)S(=O)(=O)c2ccc(Cl)cc2)[C@H](C)CN([C@H](C)CO)C(=O)c2cc(NS(=O)(=O)c3ccc(Cl)cc3)ccc2O1	-16	.	30*	.	.
CCCNC(=O)C[C@@H]1CC[C@H]2[C@H](COc3ccc(NC(=O)c4cscn4)cc3C(=O)N2C)O1	4	.	.	.	.
CN(Cc1ccc(OCC(O)CN(C)Cc2ccccc2)cc1)Cc1nccn1C (centres undefined)	47*	2	0	-3	-17
C[C@H](CO)N1C[C@H](C)[C@H](CN(C)S(=O)(=O)c2ccc(Cl)cc2)Oc2ccc(NC(=O)Nc3ccc(F)cc3)cc2C1=O	-23	15*	0	1	-1
O=C(O)CCC(=O)N1N=C(c2ccco2)CC1c1ccco1 (centres undefined)	-11	3	0	-3	41*
CCC(CC)c1nnc(NC(=O)C2CCCO2)s1 (centres undefined)	4	-2	43*	2	1
COc1ccc2c3c([nH]c2c1)[C@H](CO)N(C(=O)Nc1ccc(F)cc1)CC31CCN(S(=O)(=O)c2ccccc2)CC1	-2	.	.	.	.
C[C@@H]1CN([C@H](C)CO)C(=O)c2cccc(NC(=O)c3nc4ccccc4s3)c2O[C@H]1CN(C)C(=O)Nc1ccc2c(c1)OCO2	-4	-29	0	5	1
O=C(CNS(=O)(=O)c1ccccc1)N/N=C/c1ccc(O)cc1	-4	0	43*	1	1
O=C(NCC[C@H]1CC[C@@H](NC(=O)c2cccnc2)[C@@H](CO)O1)Nc1ccc(Cl)cc1	-8	-2	0	-2	0
COc1ccc(CCNC(=O)CN(c2cccc([N+](=O)[O-])c2)S(C)(=O)=O)cc1	-19	-2	0	-3	1
C[C@@H]1CCCCO[C@@H](CN(C)Cc2ccccc2)[C@@H](C)CN([C@H](C)CO)C(=O)c2cc(NC(=O)c3ccccc3)ccc2O1	13	.	0	.	.
Cc1ccc(-n2nc3ccc(NC(=O)c4ccco4)cc3n2)cc1	65*	.	.	.	.
CN1c2ccc(-c3ccc(C#N)cc3)cc2[C@H]2[C@H](CCN2S(=O)(=O)c2cccc(F)c2)[C@@H]1CO	-3	-1	0	-1	1
SMILES	GSIS activator	SIRT5 inh	FGF22 binding	ERAP1 inh	Casp6 inh
Cc1c(Br)c([N+](=O)[O-])nn1CCCC(=O)Nc1sc2c(c1C#N)CCC2	-16	.	.	.	.
Cc1ccc(-c2csc3ncnc(SCC(=O)O)c23)cc1	14	2	0	0	3
OC(c1ccc(F)cc1)c1ncc(-c2ccccc2F)[nH]1 (centres undefined)	-9	-1	0	7	39*
Cc1cccc(NC(=O)c2cccc(C(=O)Nc3cccc(C)c3)c2)c1	6	-6	2.0*	1	-1
CS(=O)(=O)N1[C@@H]2c3ccc(-c4ccc(F)cc4)c(=O)n3C[C@H]1[C@H](CO)[C@H]2C(=O)N1CCOCC1	8	-45	0	.	.
Cc1cc(Cl)ccc1OCC(=O)NCC(=O)N/N=C/c1ccco1	-2	-2	43*	1	-5
Cc1cs/c(=N\N=C\c2ccccc2)n1Cc1ccco1	-4	.	.	.	.
COc1cc(OC)cc(C(=O)NCC2CCN(C(=O)C(=O)c3cc4ccccc4o3)CC2)c1	.	.	0	0	7
Cn1c(=O)c(C(=O)CSc2ccccc2)c(N)n(Cc2ccccc2)c1=O	-2	0	43*	2	0
COc1cccc(Nc2nc(C(N)CO)cs2)n1 (centres undefined)	41*	-5	0	1	-1
COc1cccc(CN2[C@@H](CO)[C@H](c3ccccc3)C23CN(Cc2ccccc2OC)C3)c1	-35	.	.	.	.
Cc1ccc(NS(=O)(=O)c2ccc(C)c(C(=O)N3CCOCC3)c2)cc1	-3	-2	0	1	0
COCCCN=C1NN=C(c2cc(C)n(Cc3ccccc3Cl)c2C)CS1	5	-1	43*	-2	-6
C[C@@H]1CCCCO[C@H](CN(C)C(=O)Nc2cccc3ccccc23)[C@@H](C)CN([C@@H](C)CO)C(=O)c2cc(NS(=O)(=O)c3cn(C)cn3)ccc2O1	-5	.	0	.	.
Cc1ccc(S(=O)(=O)Nc2cccc3c2O[C@H](CN(C)Cc2ccc(C(=O)Nc4ccccc4N)cc2)[C@@H](C)CN([C@@H](C)CO)C3=O)cc1	10	.	1.4*	2	-3
O=C1CCCC2=C1C(c1ccccc1)NC(=S)N2 (centres undefined)	8	-2	0	-8	1
CN(C(=O)CSc1nc(-c2ccc(C(C)(C)C)cc2)c(C#N)c(=O)[nH]1)C1CCCCC1	-17	17*	0	1	35*
